Compounds with a hit are over-represented: about 5.3% of the library has one in this group of screens.
PostGolgi yeast: growth inhibition of a yeast mutant, post-Golgi transport screen. post-Golgi transport phenotypic cell assay. inhibition, % at 10 µM. 98,000 tested, 0.9% active;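 further: yeast cells grown in 1536-well plates; yeast grown about 18 h at 30C before absorbance read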
MT1-MMP txn act: activates MT1-MMP transcription; HT1080 MT1-MMP promoter luciferase reporter, luminescence, overnight; stronger effect = higher value; activation factor at 10 µM; 86,000 tested, 0.16% active; AID 750;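 active means activation factor of at least 2 for MT1-MMP transcription at 10 µM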
Measles CPE: protection of cells from measles virus; 140,000 tested, 1.5% active; AID 841; protection (pct of control), % at 4 µM; Measles virus-infected cells, CPE protection, absorbance; in the data active means protection mostly above about 24%, no sharp cut-off; inactive means mostly below about 26%
PostGolgi ctrl: yeast control strain growth, post-Golgi counter-screen; inhibition, % at 10 µM; AID 738; 98,000 tested, 5% active; efflux-deficient yeast background strain, growth absorbance A615, 16 h
An asterisk follows results filed as active; / = not tested or not shown. Unless noted, no stated cut-off is given here; in the data, active means inhibition above about 30%; inactive means the rest.

SMILES	PostGolgi yeast	MT1-MMP txn act	Measles CPE	PostGolgi ctrl
Cc1nn(-c2ccccc2)c(C)c1/C=N\NS(=O)(=O)c1ccc(Cl)cc1	-5	/	2	3
CCCNc1nc(Nc2ccc(C)cc2)nc(N2CCCC2)n1	-5	1	14	36*
COc1ccc(N2CCN(C(=O)CSc3nnc4c(C)cc5cc(C)ccc5n34)CC2)cc1	-2	/	29	12
Cc1ccc(Cn2c(N3CCCCCC3)nc3c2c(=O)[nH]c(=O)n3C)cc1	6	1.2	22	43*
CC1=C(C(=O)Nc2ccccc2)C(c2ccncc2)C(C#N)=C(SCC(=O)NC2CC2)N1 (centres undefined)	-3	1.2	34*	8
Cc1ccc(Cn2nnnc2CN2CCC(c3nc4ccc(Cl)cc4[nH]3)CC2)cc1	5	/	7	74*
O=C(NCc1ccccc1)c1ccc2c(c1)C(=O)N(Cc1ccncc1)C2=O	1	1.2	14	11
O=C(Nc1nc(-c2ccccn2)cs1)c1ccc(Cl)s1	37*	/	0	24
CC(=O)Nc1sc(C)c(C)c1C(=O)OCC(=O)Nc1cc(S(=O)(=O)N2CCCCC2)ccc1Cl	/	/	4	/
O=C(Nc1ccc([N+](=O)[O-])cn1)C1CC2CCC1C2 (centres undefined)	/	/	2	/
CC(C)Nc1nnc(Sc2ccc(Cl)cc2[N+](=O)[O-])s1	/	/	9	/
COC(C(=O)NC(C(C)C)C(C)C)c1ccccc1 (centres undefined)	/	/	8	/
O=C(CCN1CCc2ccccc2C(c2ccccc2)C1)c1ccc2c(c1)OCCO2 (centres undefined)	-11	1.2	41*	-1
O=C(O)c1cccc(CN2C(=O)SC(Nc3ccccc3)C2=O)c1 (centres undefined)	4	1.1	13	1
c1ccc(CN2CCN(c3nc4ccccc4n4cnnc34)CC2)cc1	-4	1	6	34*
Cc1cc(NC(=O)COC(=O)c2cccc(OCc3ccccc3)c2)no1	7	1.2	27	6
N#CC1(c2nc3ccccc3[nH]2)CC1c1ccc2c(c1)OCO2 (centres undefined)	10	1.2	17	-9
COc1ccc(S(=O)(=O)NCCc2nnc3ccc(SCC(=O)Nc4nc(C)cs4)nn23)cc1	/	/	6	/
Nc1ccc(-n2nncc2-c2ccc(Cl)cc2)cc1	-8	/	9	-10
CCCCCOc1ccc(CN2CCOCC2)cc1Cl	95*	1.7	3	55*
Nc1ccc(C(=O)OCC(=O)N2c3ccccc3Sc3ccccc32)cc1[N+](=O)[O-]	/	/	33*	/
CC1CN(C(=O)N2c3ccccc3Sc3ccccc32)C(C)CC1=O (centres undefined)	-1	1.2	13	37*
COCCN(CCOC)S(=O)(=O)c1ccc(C(=O)Nc2nc(-c3ccccc3)c(C(=O)c3ccccc3)s2)cc1	/	/	8	/
COc1cc(C(=O)Nc2nnc(-c3sccc3C)s2)cc(OC)c1OC	0	1.1	16	36*
COc1ccc(C(=O)c2coc(-c3ccccc3C(=O)O)c2C(=O)O)cc1	/	/	9	/
SMILES	PostGolgi yeast	MT1-MMP txn act	Measles CPE	PostGolgi ctrl
Cc1ccc(C)c(N2CCN(S(=O)(=O)c3ccc4c(c3)OCCO4)CC2)c1	-4	1.1	14	22
O=C(CCN1C(=O)c2ccccc2C1=O)N1CCN(C2c3ccccc3-c3ccccc32)CC1	-1	/	5	53*
NC(=S)N/N=C/c1ccccc1OCc1cccc(Cl)c1	2	/	6	11
CCOC(=O)C1CCCN(Cc2ccc(OCC)cc2)C1 (centres undefined)	-4	1.1	7	-4
Cn1c(=O)oc2cc(S(=O)(=O)Nc3cccc(C(=O)O)c3)ccc21	-2	1.3	25	-4
O=C(NCc1cccnc1)C1CCN(C(=O)c2ccc(Cl)cc2Cl)CC1	12	1.2	35*	7
O=C(Nc1ncccn1)C1CCCN1S(=O)(=O)c1ccc(Cl)c(Cl)c1 (centres undefined)	-3	1.2	45*	-2
COC(=O)[C@@]1(Cc2ccc(F)cc2)[C@H]2c3cc(C(=O)N(C)C)n(Cc4ccc(C)c(F)c4F)c3C[C@H]2CN1C(=O)c1ccccc1	/	1.1	/	/
COCCNC(=O)[C@H](C)/C=C(\I)C(NC(=O)OCc1ccccc1)c1ccc(C(=O)OC)cc1 (some centres undefined)	/	1.1	/	/
CC1CCCCN1C(=S)Nc1ccc2nc3n(c(=O)c2c1)CCCCC3 (centres undefined)	/	/	12	/
Cc1ccc(C2=NN(CCC(=O)NCc3ccc4c(c3)OCO4)C(=O)CC2)cc1	/	/	23	/
Cc1cc(C)c(S(=O)(=O)N2CCC(C(=O)NCc3ccc(Cl)cc3Cl)CC2)c(C)c1	100*	1	19	89*
CCN(c1ccccc1)S(=O)(=O)c1ccc(OCC(=O)Nc2cc(C)on2)cc1	10	1.1	6	3
CCN1CCN(CCCNC(=O)c2cc3cc4ccc(OC)cc4nc3o2)CC1	13	1.2	5	35*
C=CCNc1sc(C(=O)c2ccccc2)c(N)c1-c1nc2ccccc2s1	-5	1.3	5	20
Cc1noc(C)c1COc1ccc(C(=O)OCC(=O)N2CC3(C)CC2CC(C)(C)C3)cc1 (centres undefined)	-1	1	51*	-3
CCOC(=O)c1cnc(SC)nc1Sc1cc(Cl)ccc1Cl	33*	1.1	14	16
Cc1nc(NC(=O)C23CC4CC(CC(C4)C2)C3)sc1Cc1ccc2c(c1)OCO2	/	/	13	/
Cc1ccccc1NC(=O)Cc1nc(CCl)cs1	/	/	42*	/
O=C(Cn1ncc2c1-c1ccccc1OC2)Nc1nc2ccccc2s1	-10	1	23	47*
Cc1nnc(-c2cccc(Br)c2)c2cn(-c3ccccc3)nc12	94*	/	9	21
COC(=O)c1cc(NC(=O)CSc2nncn2C)cc(C(=O)OC)c1	-7	1.2	3	17
CCCCN(C(=O)CN1CCOCC1)c1c(N)n(CC(C)C)c(=O)[nH]c1=O	/	/	17	/
CCC(C(=O)NCCN1CCN(C)CC1)n1c(C)c2cnn(-c3ccccc3)c(=O)c2c1C (centres undefined)	4	1	31	2
CCCCn1c(=O)[nH]c(=O)c2c1nc(-c1ccsc1)n2Cc1ccccc1	-6	1.2	5	31*
SMILES	PostGolgi yeast	MT1-MMP txn act	Measles CPE	PostGolgi ctrl
COc1cccc(NS(=O)(=O)c2cc(C)ccc2OC)c1	2	/	11	16
Cc1cccc(-c2cc3nc4c(c(N5CCCC(O)C5)n3n2)CCC4)c1 (centres undefined)	-1	1	15	79*
O=C(c1ccc(Br)o1)N1CCN(C/C=C/c2ccccc2)CC1	5	1.1	119*	7
Cn1cc(Br)c(C(=O)Nc2c(F)c(F)c(F)c(F)c2F)n1	/	/	22	/
COc1cccc(-c2nc(N3CCCCC3C)c3ccccc3n2)c1O (centres undefined)	18	1.2	21	75*
O=C(COC(=O)CCC(NC(=O)OCc1ccccc1)C(=O)OCC(=O)Nc1ccccc1)Nc1ccccc1 (centres undefined)	/	/	2	/
c1ccc(-n2c(SCc3nc(-c4cccs4)no3)nnc2-c2ccco2)cc1	-5	1	12	34*
Oc1ccc2ccccc2c1C1Nc2cccc3cccc(c23)N1	-2	1.1	13	37*
FC(F)(F)c1ccc(Cl)c(N/N=C/c2ccc(N3CCOCC3)s2)c1	/	/	4	/
CCCNS(=O)(=O)c1cc(Br)cc2c1N(C(=O)CC)CC2	11	1.1	5	34*
C=CCn1c(=O)c(C(=O)NCCNCC)c(O)c2ccccc21	-3	1	8	-4
COc1ccc(/C=C/C(=O)c2ccc(NC(=O)c3cccs3)cc2)cc1OC	-8	/	10	54*
O=C1CCc2nc3sc4c(c3c(=O)n2N1)CCCC4	/	0.9	/	/
CCOC(=O)c1c(C(C)(C)C)oc2ccc(O)cc12	10	1.2	1	52*
CCOC(=O)N1CCC(N2C(=O)c3ccccc3C2Nc2ccccc2)CC1 (centres undefined)	-11	/	4	4

Source: PubChem
